The results in this text go back to PubChem BioAssay AID802 (Columbia University Molecular Screening Center, 2007).

The campaign covered roughly 95,000 compounds. About 460 (0.48%) were called active. This excerpt belongs to a sample that is enriched for actives. Unmarked numbers belong to inactive results.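 The calls were made as follows: active = inhibition above the batch mean plus 3 SD, with images confirmed as a hit by eye (cut at about 37% in these data); inconclusive = inhibition above that limit but hit not confirmed in images; inactive = inhibition not above that limit.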

A short description of this experiment: blockers of endothelial VCAM-1 upregulation by TNFa – imaging, HUVEC, TNFa stimulus, immunofluorescence, primary screen (AID 802).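 Also: 0% = TNF-stimulated DMSO wells and 100% = unstimulated control wells.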 Particulars: HUVEC TNFa-induced VCAM-1 immunofluorescence, high-content imaging; at 2 µM; stronger effect = higher value.
Broadly, the inhibition is the change of the read-out against control, counted positive when it falls. Turning to `CCCN(Cc1cc2cccc(C)c2[nH]c1=O)S(C)(=O)=O`, the inhibition is -13.9%.
Next, `CCOc1ccc(C(=O)NC2CCN(C(=O)Nc3ccccc3OC)CC2)cc1`: -14.1%; `CCCCCCC12CCC(C(=O)O)(CC1)CC2`: 25.1%.
Next, `CC(=O)c1cccc(S(=O)(=O)N2CCC(n3nnc4cc(F)ccc43)CC2)c1`: 54.7% (active); `O=C(O)c1cccnc1NC1CCCC1`: -5.2%; `CCOC(=O)N1CCN(C(=O)COc2ccc(Cl)cc2C)CC1`: 92.1% (active).
Next, `O=S(=O)(/N=C(/Nc1ccccn1)c1ccccc1)c1ccc(Cl)cc1`: 0.3%; `Cc1ccc(C(=O)c2c(NC(=O)c3ccncc3)sc3c2CCCC3)cc1`: 3%.
Take `Cc1cc(/C=N/NC(=O)CC2(C)OCCO2)c(C)n1-c1ccc(Cl)c(Cl)c1`: the inhibition was -7.1%.
Next, `COc1ccc(/C=N/Nc2nc3ccccc3o2)cc1OC`: -32.9%.
Consider `CN(NC(=O)c1ccccc1)c1nc2ccccc2nc1C(F)(F)F`, for which the inhibition is 11.7%.
Next, `Cc1ccc2nc(SCc3nnc(-c4ccccc4[N+](=O)[O-])o3)c(C#N)cc2c1`: 6%.
Take `O=C1CSC(c2cccc(F)c2)N1c1ccc(O)cc1` (stereo unspecified): the inhibition was -1.8%.
Next, `O=C(Nc1ncc2c(n1)-c1ccccc1OC2)c1ccc(Cl)cc1`: 6.1%.
In the case of `CC1=NN(Cc2ccccc2)C(=O)/C1=C/c1ccc(N(C)C)cc1` it was 3.7%.
Next, `O=C(Nc1ccc(-c2nnc(-c3ccccc3)o2)cc1)c1ccc(Br)o1`: -17.2%.
For `Cc1ccc(/C=N/NC(=O)c2sccc2OCc2ccc(F)cc2)cc1`, the inhibition was 4%.
Next, `CCCSC(=S)NC1CCS(=O)(=O)C1` (stereo unspecified): 4.3%; `CC(=O)c1cn(CCCCCCCCCCn2cc(C(C)=O)c(=O)[nH]c2=O)c(=O)[nH]c1=O`: 5.5%; `CCOC(=O)c1c(NC(=S)Nc2ccccc2)sc2c1CCN(C)C2`: 12.8%.
Next, `COc1ccc(OC)c(/C=N/NC(=O)CSc2nnc(C)n2-c2ccccc2)c1`: 0.9%.
In the case of `Cc1n[nH]c(=S)n1/N=C/c1ccc(Br)o1` it was 4.4%; in that of `C/C(=C\C(=O)c1cccnc1)Nc1ccc(C)c(C)c1`, 89.1% (active); in that of `Cc1cccc(NC(=O)C(C)N2C(=O)C3C4CC(C(Br)C4Br)C3C2=O)c1` (stereo unspecified), 8.5%.
As to `O=C(Nc1ccc(Cl)cc1)c1ccsn1`, the inhibition is -10%.
Next, `NC(=O)COc1ccc(/C=N/NC(=O)C2CCCN2S(=O)(=O)c2ccc(Cl)cc2)cc1` (stereo unspecified): 17.1%; `Cc1ccc(-c2csc(NC(=O)Cc3cccs3)n2)cc1C`: 1.5%.
Regarding `COc1ccc(NC(=O)/C(Cl)=C(/Cl)S(=O)Cc2ccc(C)cc2)cn1` (stereo unspecified), the inhibition was 90.4% (active).
As for `c1ccc(Nc2nc(N3CCOCC3)c3ccccc3n2)cc1`, the inhibition was -8.6%.
Next, `S=C(NCc1cccs1)Nc1ccc(Cl)cc1`: -27.9%; `O=C(N/N=C\c1ccc(-c2ccc(Cl)c(Cl)c2)o1)C(=O)N1CCCC1`: -4.3%.
